# Results published in the supplement of paper PMC12645437, “Orthogonal IMiD-Degron Pairs Induce Selective Protein Degradation in Cells” (ACS Chemical Biology, 2025).
# The full ranking holds about 8,300 sequences; the median of “log2 fold change of degron read counts, EGFP-low vs EGFP+ sorted cells (limma voom), compound-induced degradation” is about -1.1, and the highest 2% start at about 3.2. The sample as a whole holds a higher share of the highest values than the screen did.
# T1: CRBN, Q96SW2
# T1 chain: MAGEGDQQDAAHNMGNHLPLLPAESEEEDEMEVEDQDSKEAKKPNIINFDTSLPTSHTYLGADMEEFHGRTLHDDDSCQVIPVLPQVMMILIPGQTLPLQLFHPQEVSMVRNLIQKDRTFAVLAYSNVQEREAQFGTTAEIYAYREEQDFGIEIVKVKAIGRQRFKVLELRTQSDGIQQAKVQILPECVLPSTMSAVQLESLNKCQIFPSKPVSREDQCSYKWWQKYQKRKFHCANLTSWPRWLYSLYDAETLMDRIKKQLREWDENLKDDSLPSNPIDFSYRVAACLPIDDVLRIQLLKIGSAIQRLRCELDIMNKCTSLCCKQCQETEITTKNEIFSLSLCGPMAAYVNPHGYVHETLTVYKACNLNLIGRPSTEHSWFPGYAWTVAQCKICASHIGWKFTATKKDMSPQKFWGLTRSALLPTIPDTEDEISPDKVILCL
# Target: T1, CRBN, Q96SW2
# Test: log2 fold change of degron read counts, EGFP-low vs EGFP+ sorted cells (limma voom), compound-induced degradation; higher = more compound-induced degradation of the degron-EGFP fusion; degrons are variants of IKZF1/3 zinc finger 2; compound dose not given here
# Details: Jurkat, 18 h
# Method: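 Pooled library of 8380 IKZF3 ZF2 degron mutants (positions 146-167 varied within the IKZF3 130-189 degron; only the varied core is printed, flanks not printed) fused to EGFP with IRES-mCherry, lentivirally expressed in Jurkat cells. mCherry+ cells were treated with one IMiD compound for 18 h (dose not stated) and FACS-sorted into EGFP-low and EGFP+ populations. Degron sequences were counted by NGS, and log2FC (EGFP-low vs EGFP+) was estimated by limma voom over 3 biological replicates.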
# [1] = compound: compound 19 (5-tert-butyl-thalidomide)
# [2] = compound: compound 22 (5-morpholino-thalidomide)
# [3] = compound: compound 33 (diphenyl IMiD analogue)
# 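Further: pooled lentiviral library of zinc finger degron-EGFP fusions in mCherry-positive Jurkat cells, FACS-sorted after compound exposure, with degron abundance counted by next-generation sequencing.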
Sequence,log2 fold change of degron read counts [1],log2 fold change of degron read counts [2],log2 fold change of degron read counts [3],log2 fold change of degron read counts (compound: thalidomide)
"LWCNQCGFLCTQKGNLLRHIKL [46L_47W_49N_50Q_52G_53F_54L_55C_67L_, Q9UKT9]",-0.0173,-0.578,-0.261,-0.106
"LYCEICGFACTQKGNLLRHIKL [46L_47Y_49E_50I_52G_53F_54A_55C_67L_, Q9UKT9]",3.17,3.5,2.65,1.71
"LACEICGFACTQKGNLLRHIKL [46L_47A_49E_50I_52G_53F_54A_55C_67L_, Q9UKT9]",3.1,2.3,0.347,0.922
"LECEICGFACTQKGNLLRHIKL [46L_47E_49E_50I_52G_53F_54A_55C_67L_, Q9UKT9]",0.666,-1.22,0.464,1.55
"LGCEICGFACTQKGNLLRHIKL [46L_47G_49E_50I_52G_53F_54A_55C_67L_, Q9UKT9]",0.464,-0.188,-0.784,-0.556
"LICEICGFACTQKGNLLRHIKL [46L_47I_49E_50I_52G_53F_54A_55C_67L_, Q9UKT9]",0.692,2.24,1.68,2.74
"LWCEICGFACTQKGNLLRHIKL [46L_47W_49E_50I_52G_53F_54A_55C_67L_, Q9UKT9]",2.64,3.24,2.31,1.06
"LCCEICGFACTQKGNLLRHIKL [46L_47C_49E_50I_52G_53F_54A_55C_67L_, Q9UKT9]",1.77,1.67,1,1.51
"LSCEICGFACTQKGNLLRHIKL [46L_47S_49E_50I_52G_53F_54A_55C_67L_, Q9UKT9]",2.2,2.05,0.991,1.15
"LQCEICGFACTQKGNLLRHIKL [46L_47Q_49E_50I_52G_53F_54A_55C_67L_, Q9UKT9]",2.27,1.95,1.57,3.4
"FECNQCGRAFTQKGNLLRHIKL [46F_47E_49N_50Q_52G_53R_54A_55F_67L_, Q9UKT9]",-3.75,-4.2,-2.96,-3.19
"LQCNQCGFPCTQKGNLLRHIKL [46L_47Q_49N_50Q_52G_53F_54P_55C_67L_, Q9UKT9]",-2.34,-3,-2.68,-1.74
"FQCDQCGALFTQKGNLLRHIKL [46F_47Q_49D_50Q_52G_53A_54L_55F_67L_, Q9UKT9]",-3.22,-2,-1.8,-0.219
"FGCPQCGAMFTQKGNLLRHIKL [46F_47G_49P_50Q_52G_53A_54M_55F_67L_, Q9UKT9]",1.86,-1.68,0.259,-2.04
"LICEICGFVCTQKGNLLRHIKL [46L_47I_49E_50I_52G_53F_54V_55C_67L_, Q9UKT9]",-0.507,0.245,1.34,1.57
"FECNQCGANFTQKGNLLRHIKL [46F_47E_49N_50Q_52G_53A_54N_55F_67L_, Q9UKT9]",-3.06,-3.6,-1.14,-1.62
"FYCDICGAQFTQKGNLLRHIKL [46F_47Y_49D_50I_52G_53A_54Q_55F_67L_, Q9UKT9]",3.18,3.55,2.11,-0.00703
"FWCDICGAQFTQKGNLLRHIKL [46F_47W_49D_50I_52G_53A_54Q_55F_67L_, Q9UKT9]",2.88,3.68,1.52,0.174
"FDCDICGAQFTQKGNLLRHIKL [46F_47D_49D_50I_52G_53A_54Q_55F_67L_, Q9UKT9]",0.389,-1.35,-1.71,-1.04
"FLCDICGAQFTQKGNLLRHIKL [46F_47L_49D_50I_52G_53A_54Q_55F_67L_, Q9UKT9]",-0.363,-1.53,0.682,0.0613
"FFCDICGAQFTQKGNLLRHIKL [46F_47F_49D_50I_52G_53A_54Q_55F_67L_, Q9UKT9]",3.41,3.28,1.67,0.0187
"FHCDICGAQFTQKGNLLRHIKL [46F_47H_49D_50I_52G_53A_54Q_55F_67L_, Q9UKT9]",1.04,1.14,-0.0246,-1.24
"FQCDICGAQFTQKGNLLRHIKL [46F_47Q_49D_50I_52G_53A_54Q_55F_67L_, Q9UKT9]",-0.785,1.6,1.09,2.9
"FTCDICGAQFTQKGNLLRHIKL [46F_47T_49D_50I_52G_53A_54Q_55F_67L_, Q9UKT9]",-0.504,1.41,1.33,1.15
"FCCDICGAQFTQKGNLLRHIKL [46F_47C_49D_50I_52G_53A_54Q_55F_67L_, Q9UKT9]",1.75,1.58,1.41,0.205
"FSCPQCGARFTQKGNLLRHIKL [46F_47S_49P_50Q_52G_53A_54R_55F_67L_, Q9UKT9]",0.264,-0.514,-0.493,-0.61
"LRCPICGFHCTQKGNLLRHIKL [46L_47R_49P_50I_52G_53F_54H_55C_67L_, Q9UKT9]",-0.0105,0.25,1.59,2.32
"FECEICGHTFTQKGNLLRHIKL [46F_47E_49E_50I_52G_53H_54T_55F_67L_, Q9UKT9]",-3.53,-3.12,-2.68,-2.57
